# According to PubChem BioAssay AID1159580 (chemical genetic matrix, 2015):
# The campaign covered roughly 5,500 compounds. About 2,000 (36%) were called active. About 18% were inconclusive and are not listed. The list shows a part of the results. Unmarked numbers belong to inactive results. Cut-off read from the data, not from the text of the source: active = normalized growth mostly below about 0.91 (no sharp cut-off); inconclusive = no clear call, values can overlap the other calls; inactive = mostly above about 0.92.
# Experiment: chemical genetic growth profiling, strain panel (AID 1159580);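 note: tested at 20 µM; growth read once vehicle control cultures reached saturation at 30 °C; 1 = growth at the plate median or of vehicle wells; lower values mean less growth of the strain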
# Conditions: S. cerevisiae deletion strains, growth OD
# [1] = locus YAR019C, strain CDC15, hits give low values
# [2] = locus YBL105C, strain PKC1, hits give low values
# [3] = locus YBR135W, strain CKS1, hits give low values
# [4] = locus YBR136W, strain MEC1, hits give low values
# [5] = locus YBR160W, strain CDC28, hits give low values
# [6] = locus YDL017W, strain CDC7, hits give low values
# [7] = locus YDL028C, strain MPS1, hits give low values
# [8] = locus YDL101C, strain DUN1, hits give low values
# [9] = locus YDL108W, strain KIN28, hits give low values
# [10] = locus YDL132W, strain cdc53, hits give low values
# [11] = locus YDL214C, strain PRR2, hits give low values
# [12] = locus YDR052C, strain DBF4, hits give low values
# [13] = locus YDR054C, strain cdc34, hits give low values
# [14] = locus YDR226W, strain ADK1, hits give low values
# [15] = locus YDR477W, strain SNF1, hits give low values
# [16] = locus YER123W, strain YCK3, hits give low values
# [17] = locus YER133W, strain GLC7, hits give low values
# [18] = locus YFL009W, strain cdc4, hits give low values
# [19] = locus YFL029C, strain CAK1, hits give low values
# [20] = locus YFR003C, strain YPI1, hits give low values
# [21] = locus YFR019W, strain FAB1, hits give low values
# [22] = locus YFR028C, strain CDC14, hits give low values
# [23] = locus YGR040W, strain KSS1, hits give low values
# [24] = locus YGR052W, strain FMP48, hits give low values
# [25] = locus YGR092W, strain DBF2, hits give low values
# [26] = locus YHR030C, strain SLT2, hits give low values
# [27] = locus YHR079C, strain IRE1, hits give low values
# [28] = locus YHR082C, strain KSP1, hits give low values
# [29] = locus YHR205W, strain SCH9, hits give low values
# [30] = locus YIL147C, strain SLN1, hits give low values
# [31] = locus YJL095W, strain BCK1, hits give low values
# [32] = locus YJL128C, strain PBS2, hits give low values
# [33] = locus YJL157C, strain FAR1, hits give low values
# [34] = locus YJR016C, strain ILV3, hits give low values
# [35] = locus YJR066W, strain TOR1 (second series), hits give low values
# [36] = locus YJR066W, strain TOR1, hits give low values
# [37] = locus YKL048C, strain ELM1, hits give low values
# [38] = locus YKL067W, strain YNK1, hits give low values
# [39] = locus YKL101W, strain HSL1, hits give low values
# [40] = locus YKL193C, strain SDS22, hits give low values
# [41] = locus YKL203C, strain TOR2, hits give low values
# [42] = locus YLR113W, strain HOG1, hits give low values
# [43] = locus YLR133W, strain CKI1, hits give low values
# [44] = locus YLR403W, strain SFP1, hits give low values
# [45] = locus YML070W, strain DAK1, hits give low values
# [46] = locus YMR001C, strain CDC5, hits give low values
# [47] = locus YMR205C, strain PFK2 (second series), hits give low values
# [48] = locus YMR277W, strain FCP1, hits give low values
# [49] = locus YNL006W, strain LST8, hits give low values
# [50] = locus YNL020C, strain ARK1, hits give low values
# [51] = locus YNL161W, strain CBK1, hits give low values
# [52] = locus YNL183C, strain NPR1, hits give low values
# [53] = locus YNL207W, strain RIO2, hits give low values
# [54] = locus YNL222W, strain SSU72, hits give low values
# [55] = locus YNL307C, strain MCK1 (second series), hits give low values
# [56] = locus YOL078W, strain AVO1, hits give low values
# [57] = locus YOL136C, strain PFK27, hits give low values
# [58] = locus YOR061W, strain CKA2, hits give low values
# [59] = locus YOR119C, strain RIO1, hits give low values
# [60] = locus YOR231W, strain MKK1, hits give low values
# [61] = locus YOR329C, strain SCD5, hits give low values
# [62] = locus YPL031C, strain PHO85, hits give low values
# [63] = locus YPL153C, strain RAD53, hits give low values
# [64] = locus YPL204W, strain HRR25, hits give low values
# [65] = locus YPL209C, strain IPL1, hits give low values
# [66] = locus YPL256C, strain CLN2, hits give low values
# [67] = locus YPR025C, strain CCL1, hits give low values
# [68] = locus YPR106W, strain ISR1, hits give low values
# [69] = locus YPR111W, strain DBF20, hits give low values
# [70] = strain NNK1, hits give low values
# [71] = strain TSCII, hits give low values
structure (smiles),measurement,setting,value
O=C(c1cccs1)N(Cc1cccnc1)Cc1ccc(Cl)cc1Cl,normalized growth,[1],0.979
same,normalized growth,[2],0.966
same,normalized growth,[3],0.961
same,normalized growth,[4],0.955
same,normalized growth,[5],0.964
same,normalized growth,[6],0.968
same,normalized growth,[7],0.961
same,normalized growth,[8],0.97
same,normalized growth,[9],0.96
same,normalized growth,[10],0.96
same,normalized growth,[11],0.94
same,normalized growth,[12],0.96
same,normalized growth,[13],0.968
same,normalized growth,[14],0.96
same,normalized growth,[15],0.934
same,normalized growth,[16],0.887
same,normalized growth,[17],0.946
same,normalized growth,[18],0.96
same,normalized growth,[19],0.97
same,normalized growth,[20],0.966
same,normalized growth,[21],0.918
same,normalized growth,[22],0.965
same,normalized growth,[23],0.92
same,normalized growth,[24],1.01
same,normalized growth,[25],0.984
same,normalized growth,[26],1.22 [resistant] (active)
same,normalized growth,[27],1.21
same,normalized growth,[28],1.07
same,normalized growth,[29],0.971
same,normalized growth,[30],0.964
same,normalized growth,[31],1.04
same,normalized growth,[32],0.939
same,normalized growth,[33],0.95
same,normalized growth,[34],0.971
same,normalized growth,[35],0.941
same,normalized growth,[36],1.1
same,normalized growth,[37],0.963
same,normalized growth,[38],0.938
same,normalized growth,[39],0.929
same,normalized growth,[40],0.969
same,normalized growth,[41],1.02
same,normalized growth,[42],1
same,normalized growth,[43],0.945
same,normalized growth,[44],0.965
same,normalized growth,[45],0.929
same,normalized growth,[46],0.966
same,normalized growth,[47],0.944
same,normalized growth,[48],0.974
same,normalized growth,[49],0.967
same,normalized growth,[50],0.947
same,normalized growth,[51],0.968
same,normalized growth,[52],1.04
same,normalized growth,[53],0.969
same,normalized growth,[54],0.957
same,normalized growth,[55],0.955
same,normalized growth,[56],0.962
same,normalized growth,[57],0.906
same,normalized growth,[58],0.929
same,normalized growth,[59],0.978
same,normalized growth,[60],0.997
same,normalized growth,[61],0.972
same,normalized growth,[62],0.927
same,normalized growth,[63],0.937
same,normalized growth,[64],0.902
same,normalized growth,[65],0.969
same,normalized growth,[66],1.15 [resistant] (active)
same,normalized growth,[67],0.965
same,normalized growth,[68],0.969
same,normalized growth,[69],0.955
same,normalized growth,[70],0.975
same,normalized growth,[71],0.966
O=S(=O)(c1ccc(Cl)cc1)N(Cc1cccnc1)Cc1ccc(Cl)cc1Cl,normalized growth,[1],0.951
same,normalized growth,[2],0.966
same,normalized growth,[3],0.962
same,normalized growth,[4],0.95
same,normalized growth,[5],0.969
same,normalized growth,[6],0.968
same,normalized growth,[7],0.96
same,normalized growth,[8],0.967
same,normalized growth,[9],0.946
same,normalized growth,[10],0.929
same,normalized growth,[11],0.732
same,normalized growth,[12],0.924
same,normalized growth,[13],0.928
same,normalized growth,[14],0.938
same,normalized growth,[15],0.537 (active)
same,normalized growth,[16],0.469 (active)
same,normalized growth,[17],0.57 (active)
same,normalized growth,[18],0.947
same,normalized growth,[19],0.942
same,normalized growth,[20],0.963
same,normalized growth,[21],0.727 (active)
same,normalized growth,[22],0.94
same,normalized growth,[23],0.518 (active)
same,normalized growth,[24],0.543 (active)
same,normalized growth,[25],0.704
same,normalized growth,[26],0.465 (active)
same,normalized growth,[27],0.55
same,normalized growth,[28],0.7
same,normalized growth,[29],0.583
same,normalized growth,[30],0.939
same,normalized growth,[31],0.273 (active)
same,normalized growth,[32],0.958
same,normalized growth,[33],0.715
same,normalized growth,[34],0.949
same,normalized growth,[35],0.586 (active)
same,normalized growth,[36],0.46 (active)
same,normalized growth,[37],0.89
same,normalized growth,[38],0.745
same,normalized growth,[39],0.799
same,normalized growth,[40],0.941
same,normalized growth,[41],0.408 (active)
same,normalized growth,[42],0.54 (active)
same,normalized growth,[43],0.767
same,normalized growth,[44],0.549 (active)
same,normalized growth,[45],0.673 (active)
same,normalized growth,[46],0.963
same,normalized growth,[47],0.713 (active)
same,normalized growth,[48],0.932
same,normalized growth,[49],0.959
same,normalized growth,[50],0.743
same,normalized growth,[51],0.968
same,normalized growth,[52],0.47 (active)
same,normalized growth,[53],0.913
same,normalized growth,[54],0.961
same,normalized growth,[55],0.68
same,normalized growth,[56],0.946
same,normalized growth,[57],0.711
same,normalized growth,[58],0.787
same,normalized growth,[59],0.428 (active)
same,normalized growth,[60],0.593
same,normalized growth,[61],0.96
same,normalized growth,[62],0.478 (active)
same,normalized growth,[63],0.42 (active)
same,normalized growth,[64],0.526 (active)
same,normalized growth,[65],0.949
same,normalized growth,[66],0.674 (active)
same,normalized growth,[67],0.952
same,normalized growth,[68],0.962
same,normalized growth,[69],0.975
same,normalized growth,[70],0.948
same,normalized growth,[71],0.927
CC(C)(C)C(=O)N(Cc1cccnc1)Cc1ccc(Cl)cc1Cl,normalized growth,[1],0.998
same,normalized growth,[2],0.988
same,normalized growth,[3],1
same,normalized growth,[4],0.986
same,normalized growth,[5],0.995
same,normalized growth,[6],0.992
same,normalized growth,[7],0.992
same,normalized growth,[8],0.985
same,normalized growth,[9],0.982
same,normalized growth,[10],0.997
same,normalized growth,[11],0.914
same,normalized growth,[12],0.993
same,normalized growth,[13],0.991
same,normalized growth,[14],1
same,normalized growth,[15],0.948
same,normalized growth,[16],0.842
same,normalized growth,[17],0.948
same,normalized growth,[18],0.998
same,normalized growth,[19],0.996
same,normalized growth,[20],0.993
same,normalized growth,[21],0.9
same,normalized growth,[22],1
same,normalized growth,[23],0.928
same,normalized growth,[24],1.01
same,normalized growth,[25],0.936
same,normalized growth,[26],1.07
same,normalized growth,[27],1.01
same,normalized growth,[28],1.02
same,normalized growth,[29],0.935
same,normalized growth,[30],0.983
same,normalized growth,[31],1.04
same,normalized growth,[32],0.96
same,normalized growth,[33],0.909
same,normalized growth,[34],0.998
same,normalized growth,[35],0.909
same,normalized growth,[36],0.995
same,normalized growth,[37],0.973
same,normalized growth,[38],0.938
same,normalized growth,[39],0.943
same,normalized growth,[40],0.995
same,normalized growth,[41],0.99
same,normalized growth,[42],1.02
same,normalized growth,[43],0.952
same,normalized growth,[44],0.913
same,normalized growth,[45],0.907
same,normalized growth,[46],0.995
same,normalized growth,[47],0.936
same,normalized growth,[48],0.996
same,normalized growth,[49],1
same,normalized growth,[50],0.934
same,normalized growth,[51],0.997
same,normalized growth,[52],1.02
same,normalized growth,[53],1
same,normalized growth,[54],0.993
same,normalized growth,[55],0.963
same,normalized growth,[56],1
same,normalized growth,[57],0.919
same,normalized growth,[58],0.906
same,normalized growth,[59],0.988
same,normalized growth,[60],1.02
same,normalized growth,[61],0.996
same,normalized growth,[62],0.925
same,normalized growth,[63],0.917
same,normalized growth,[64],0.927
same,normalized growth,[65],0.989
same,normalized growth,[66],1.02
same,normalized growth,[67],0.995
same,normalized growth,[68],0.992
same,normalized growth,[69],0.997
same,normalized growth,[70],0.993
same,normalized growth,[71],0.996
